Here are results for eleven compounds from PubChem BioAssay (EPA / NIEHS).

Assay [1] is described as follows: Tanguay_ZF_120hpf_PFIN_legacy: (Legacy) Oregon State University Tanguay Lab 120 Hour Post-fertilization zebrafish Assay for Pectoral Fin Malformation (AID 2283648).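 Also: each larva judged yes or no for fin defect by brightfield with dead larvae skipped.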 The procedure, abridged:
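Tropical 5D wild-type embryos, dechorionated with pronase at 4 hpf, were placed singly in wells at 6 hpf and statically exposed until 120 hpf at 28C, sealed and dark, with 0.64% (vol/vol) final DMSO; pectoral fin malformation scored present/absent.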

Assay [2] is described as follows: Tanguay_ZF_120hpf_CFIN_legacy: (Legacy) Oregon State University Tanguay Lab 120 Hour Post-fertilization zebrafish Assay for Caudal Fin Malformation (AID 2283649). The essentials:
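Dechorionated Tropical 5D wild-type embryos, one per well from 6 hpf, static exposure to 120 hpf at 28C in 0.64% DMSO. Caudal fin malformation scored by brightfield as present/absent; not scored in dead embryos.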

A short description of assay [3]: Tanguay_ZF_120hpf_PIG_legacy: (Legacy) Oregon State University Tanguay Lab 120 Hour Post-fertilization zebrafish Assay for Pigmentation Malformation (AID 2283650). The procedure, abridged: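 Tropical 5D wild-type zebrafish embryos, dechorionated with pronase at 4 hpf, were exposed singly from 6 hpf to 120 hpf statically at 28C in sealed, dark plates with 0.64% DMSO; pigmentation scored present/absent by brightfield microscopy, fitted against DMSO.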

Assay [4] in a line: Tanguay_ZF_120hpf_CIRC_legacy: (Legacy) Oregon State University Tanguay Lab 120 Hour Post-fertilization zebrafish Assay for Circulatory Malformation (AID 2283651). The essentials:
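Dechorionated wild-type 5D zebrafish embryos, one per well, statically exposed from 6 to 120 hpf at 28C with 0.64% DMSO; circulatory malformation scored present/absent by brightfield microscopy at 120 hpf, dead embryos excluded.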

A short description of assay [5]: Tanguay_ZF_120hpf_TRUN_legacy: (Legacy) Oregon State University Tanguay Lab 120 Hour Post-fertilization zebrafish Assay for Truncated Body (AID 2283655). The essentials: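 Dechorionated Tropical 5D wild-type embryos placed singly from 6 hpf and statically exposed to 120 hpf at 28C, final DMSO 0.64%. Truncated body scored as present/absent by brightfield; not scored in dead embryos.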

The nature of assay [6]: Tanguay_ZF_120hpf_NC_legacy: (Legacy) Oregon State University Tanguay Lab 120 Hour Post-fertilization zebrafish Assay for Notochord and Tail Malformation (AID 2283656). The essentials:
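Dechorionated Tropical 5D wild-type zebrafish embryos, one per well from 6 hpf, statically exposed to 120 hpf at 28C in 0.64% DMSO final. Notochord distortion scored present/absent by brightfield; dead embryos excluded.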

Read-out in assay [7]: ABC Transporter (ABCB1), ABCB1 (gene 5243)
The experiment in a line: CLD_ABCB1_6hr: CellzDirect (CLD) Gene Expression Assay for ABC Transporter (ABCB1) at 6 hours (AID 2283659).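 Also: hits raise ABCB1 transcript above the DMSO vehicle baseline.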 The essentials:
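Primary human hepatocytes (two donor preparations) dosed daily for two days with chemicals at multiple concentrations, 0.2% DMSO vehicle; harvested 6 h post-dose. ABCB1 mRNA induction quantified by qNPA chemiluminescence; gain-of-signal fitted versus DMSO.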

The nature of assay [8]: Tanguay_ZF_120hpf_TR_legacy: (Legacy) Oregon State University Tanguay Lab 120 Hour Post-fertilization zebrafish Assay for Touch Response (AID 2283667). The essentials: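 Tropical 5D wild-type zebrafish embryos were exposed statically in sealed, foil-covered plates at 28C until 120 hpf, with 0.64% (vol/vol) final DMSO. Touch response was scored as present or absent; embryos that died were not scored.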

Read-out in assay [9]: sulfotransferase (SULT2A), SULT2A1 (gene 6822)
The experiment in a line: CLD_SULT2A_6hr: CellzDirect (CLD) Gene Expression Assay for sulfotransferase (SULT2A) at 6 hours (AID 2283669).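 Also: hits raise transcript level above the DMSO vehicle baseline.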 The procedure, abridged:
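Primary human hepatocytes from two donor preparations were dosed daily with chemicals or 0.2% DMSO and harvested at 6 h. Transcript induction read by qNPA chemiluminescence, fitted for gain of signal relative to DMSO; morphology-based cytotoxicity annotated.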

Assay [10] is described as follows: CLD_ACTIN_24hr: CellzDirect (CLD) Gene Expression Assay for Baseline Control (Actin) at 24 hours (AID 2283670). The procedure, abridged:
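Primary human hepatocytes dosed over multiple concentrations with 0.2% DMSO vehicle; actin mRNA measured at 24 h by qNPA chemiluminescence. Background control endpoint, fitted as gain of signal versus DMSO.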

Read-out in assay [11]: xenobiotic metabolism (CYP1A1), CYP1A1 (gene 1543)
The experiment in a line: CLD_CYP1A1_6hr: CellzDirect (CLD) Gene Expression Assay for xenobiotic metabolism (CYP1A1) at 6 hours (AID 2283661).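 Also: potency for transcript induction above DMSO vehicle baseline.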 The procedure, abridged: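 Primary human hepatocytes from two donors, compound versus 0.2% DMSO vehicle. CYP1A1 mRNA measured 6 h after dosing by quantitative nuclease protection assay with chemiluminescent read-out; induction fitted relative to DMSO, cytotoxicity flagged by microscopy.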

The subject of assay [12] is Thyroperoxidase (TPO), gene 54314. The experiment in a line: CCTE_Simmons_AUR_rTPO: CCTE's Amplex UltraRed Assay for Thyroperoxidase (TPO) Inhibition, Simmons Lab (AID 2283662).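 As to AC50: potency for loss of signal meaning inhibition of peroxidase activity.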 The procedure, abridged:
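Rat thyroid microsomal TPO + 25 uM AUR in 200 mM K phosphate; cpd 5 nM–87.5 uM [final], 8 conc, 0.5% DMSO; 300 uM H2O2 starts rxn; 37C dark 30 min; endpoint FI 544/590 nm; n=3.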

Assay [13] can be described thus: CCTE_Simmons_CellTiterGLO_HEK293T: Viability Assessment in CCTE's Assays for Thyroperoxidase (TPO) Inhibition, Simmons Lab (AID 2283665).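 As to AC50: cells exposed to compound for 24 h before readout; actives reduce ATP signal below DMSO vehicle meaning cytotoxicity.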 The essentials: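 HEK293T cells in DMEM with 1% FBS, dosed 24 h at 37C with 8 concentrations, 5 nM–87.5 uM final, 0.5% DMSO. ATP measured by CellTiter Glo luminescence; loss of signal vs DMSO, three biological replicates.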
Read-out in assay [14]: glucuronosyltransferase (UGT1A1), UGT1A1 (gene 54658)
The experiment in a line: CLD_UGT1A1_6hr: CellzDirect (CLD) Gene Expression Assay for glucuronosyltransferase (UGT1A1) at 6 hours (AID 2283672). The essentials:
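Primary human hepatocytes from two donor preparations, dosed with fresh solutions in 0.2% DMSO, harvested at 6 h. UGT1A1 mRNA measured by qNPA chemiluminescence; induction fitted upward versus DMSO.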

Read-out in assay [15]: solute carrier (SLC10A1), SLC10A1 (gene 6554)
The experiment in a line: LTEA_HepaRG_SLC10A1: Life Technologies and Expression Analysis (LTEA) Assay for solute carrier (SLC10A1) using HepaRG (AID 2283657; active = hit-call score of the fitted dose curve at least 0.9, where 1 is the maximum; inactive = score below 0.9). To be noted: mRNA level, 48 h; actives raise or lower the signal. The essentials: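 Differentiated HepaRG cells were plated 48 h, then exposed in serum-free induction medium for 48 h to 8 concentrations (top 100 uM, half-log steps, 0.5% DMSO). SLC10A1 mRNA was quantified by qRT-PCR normalized to ACTB, GAPDH, POLR2A; bidirectional fit versus DMSO.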

Read-out in assay [16]: matrix metalloproteinase-1 (MMP1), MMP1 (gene 4312)
The experiment in a line: LTEA_HepaRG_MMP1: Life Technologies and Expression Analysis (LTEA) Assay for matrix metalloproteinase-1 (MMP1) using HepaRG (AID 2283658; active = hit-call score of the fitted dose curve at least 0.9, where 1 is the maximum; inactive = score below 0.9). To be noted: mRNA level, 48 h; actives raise or lower the signal. The essentials:
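Differentiated human HepaRG cells, 48 h post-plating in serum-free induction medium, were exposed 48 h to eight half-log concentrations topping at 100 uM in 0.5% DMSO, duplicate. MMP1 mRNA measured by Fluidigm TaqMan qRT-PCR, normalized to ACTB, GAPDH, POLR2A; bidirectional fits versus DMSO.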

Read-out in assay [17]: Cytochrome P450 (CYP24A1_1), CYP24A1 (gene 1591)
The experiment in a line: LTEA_HepaRG_CYP24A1_1: Life Technologies and Expression Analysis (LTEA) Assay for Cytochrome P450 (CYP24A1_1) using HepaRG (AID 2283671; active = hit-call score of the fitted dose curve at least 0.9, where 1 is the maximum; inactive = score below 0.9). To be noted: mRNA level, 48 h; actives raise or lower the signal. The procedure, abridged:
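HepaRG, 48 h exposure, 8-pt half-log series from 100 uM in 0.5% DMSO, duplicates. Readout: TaqMan qRT-PCR of CYP24A1 mRNA, housekeeping-normalized (ACTB/GAPDH/POLR2A). Bidirectional curve fit vs DMSO baseline.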

Where “and” joins values, the source holds several entries; their conditions need not be identical. Equal values may be shown once. Records with an inconclusive call do not appear. The source holds several records for some structures; these can differ, active in one and inactive in another. Calls of active or inactive are those of the source. The calls were made as follows, unless noted: active = hit-call score of the fitted dose curve at least 0.9, where 1 is the maximum; inconclusive = response in the unintended direction; inactive = score below 0.9.

In the case of `CC[C@H](C)[C@H]1O[C@]2(C=C[C@@H]1C)C[C@@H]1C[C@@H](C/C=C(\C)[C@@H](O[C@H]3C[C@H](OC)[C@@H](O[C@H]4C[C@H](OC)[C@@H](O)[C@H](C)O4)[C@H](C)O3)[C@@H](C)/C=C/C=C3\CO[C@@H]4[C@H](O)C(C)=C[C@@H](C(=O)O1)[C@]34O)O2` (tested in a mixture with another compound), the result in assay [1], in assay [2], in assay [3], in assay [4], in assay [5] and in assay [6] was inactive. The outcome in [7], in assay [9] and in assay [10] was inactive. Further, the AC50 – broadly, the midpoint of the concentration-response curve, whichever way the signal moves – in assay [8] was 0.45 µM (active).

On to `COP(=S)(OC)Oc1ccc(SC)c(C)c1`, for which the call in [1], in [2], in assay [3], in assay [4], in assay [5] and in [6] was inactive. For the same compound, the call in assay [13], in assay [9] and in assay [14] was inactive. Further, the AC50 in assay [11] is 5.13 µM (active); in assay [12], 34.3 µM (active).

`Oc1ccc(Cl)cc1Cc1ccccc1`: the outcome in [1], in assay [2], in [3], in assay [4], in assay [5] and in assay [6] was inactive. For the same compound, the outcome in assay [7], in assay [8], in [10] and in [14] was inactive. The AC50 in assay [12] was 12.7 µM (active).

Turning to `COP(=S)(OC)Oc1ccc([N+](=O)[O-])cc1`, the result in [1], in assay [2], in [3], in assay [4], in assay [5] and in [6] was inactive. Further, the call in assay [7], in assay [13], in assay [8], in assay [9] and in assay [14] was inactive. The AC50 in assay [12] was 4.82 µM (active).

Take `CCOCN(C(=O)CCl)c1c(C)cccc1CC`: the outcome in assay [1], in assay [2], in assay [3], in assay [4], in [6] and in assay [7] was inactive. Moreover, the compound was called inactive in [8], in [9] and in [14]. For the same compound, the AC50 in assay [5] was 47.5 µM (active).

Regarding `O=C(O)C(F)(F)C(F)(F)C(F)(F)C(F)(F)C(F)(F)C(F)(F)C(F)(F)F`, the compound was called inactive in [1], in [2], in assay [3], in assay [4], in assay [5] and in [6]. For the same compound, the outcome in assay [7], in assay [8] and in assay [14] was inactive.

As for `CC(C)N(C(=O)COc1nnc(C(F)(F)F)s1)c1ccc(F)cc1`, the compound was called inactive in assay [1], in assay [2], in assay [3], in assay [4], in [5] and in assay [7]. Further, the result in assay [12], in [8], in [9], in [10] and in assay [14] was inactive.

As to `Cc1[nH]c(=O)n(C(C)(C)C)c(=O)c1Cl`, the compound was classed as inactive in assay [1], in [2], in assay [3], in assay [4], in assay [5] and in [6]. Moreover, the outcome in [16], in [7], in [9], in assay [10], in [17] and in [14] was inactive. In addition, the AC50 in assay [15] is 50 µM (active); in assay [8], 0.00793 µM (active).

Turning to `ClC1C(Cl)C(Cl)C(Cl)C(Cl)C1Cl` (centres undefined), the compound was called inactive in [1], in assay [2], in assay [3], in assay [4], in assay [5] and in assay [6]. Also, the compound was classed as inactive in assay [15], in [16], in assay [7], in [8], in assay [9] and in [17]. Further, the outcome in [14] was inactive.

On to `Oc1cc(Cl)ccc1Oc1ccc(Cl)cc1Cl`, for which the result in assay [1], in assay [2], in assay [3], in assay [4], in [5] and in assay [6] was inactive. The compound was classed as inactive in [7], in [12], in assay [8] and in assay [10]. In addition, the AC50 was 36.3 µM (active) and 21.6 µM (active) and 43.6 µM (active) in assay [12]; 13.1 µM (active) [middle of 4 runs] in assay [13].

As to `O=C(Nc1ccccc1)Nc1cnns1`, the outcome in assay [1], in assay [2], in assay [3], in assay [4], in assay [5] and in assay [6] was inactive. Besides, the outcome in [13], in assay [8], in assay [9] and in assay [14] was inactive. In addition, in assay [12], the half-maximal activity concentration (AC50) is 43.8 µM (active).
